# Assay outcomes (PubChem BioAssay)
# Only some compounds are listed: those with a hit (about 11% of all), similar ones and a draw of the others.
# Sm TGR inh: blocks Schistosoma mansoni thioredoxin glutathione reductase; Q962Y6; purified TGR, DTNB reduction, TNB absorbance 405 nm; Potency, µM (doses to about 114 µM), inactives show top-dose activity change, negative = inhibition, hits mostly inhibitors; actives 3% (n = 360,000); AID 485364; further: on the % scale 0 is the no-effect control and ±100 the full control effect; nearly all actives have a fitted effect of over 60% in size
#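 Kinetic colorimetric format: TGR-catalysed, NADPH-driven DTNB reduction monitored via TNB absorbance. Enzyme dispensed at 20 nM; compound exposure 15 min at room temperature before reaction start.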
# NS1 function inh: influenza NS1 inhibition; Potency, µM (top dose mostly 46.1 µM), inactives show top-dose activity, positive = more growth; actives 0.4% (n = 270,000); calls by dose curve; further: actives are rising curves; nearly all actives have a fitted effect of over 50% in size
#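 A cell-based growth assay was used: compounds that relieve NS1-induced slow growth of budding yeast raise OD600. Assay medium was yeast nitrogen base with ammonium sulphate and -URA supplement, pH 6.0, with 2% galactose.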
# Pf growth 48h: inhibits P. falciparum growth in the first generation, 48 h; P. falciparum luciferase growth in erythrocytes, 48 h; actives 5.9% (n = 310,000); Potency, µM (highest dose often 28.7 µM), for the others: at the top dose activity change, negative = inhibition, usual class: inhibitors; further: on the % scale 0 is the no-effect control and ±100 the full control effect
#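 Compounds are pin-transferred into medium, infected erythrocytes (2% hematocrit, 0.1% parasitemia final) are added, and plates sit one parasite generation at 37 C in 5% CO2. Detection reagent is then added and luminescence measured.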
# AMA1-RON2 inh: disrupts binding of P. falciparum AMA1 to RON2; Potency, µM (doses to about 58.2 µM), for the others: at the highest dose activity change, negative = inhibition, actives largely listed as inhibitors; AlphaScreen AMA1-biotinylated RON2 peptide binding; actives 0.2% (n = 360,000); AID 720542;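 further: 0% = vehicle wells and -100% = peptide control; nearly all actives have a fitted effect of over 45% in size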
#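 AMA1 (3D7) with his tag at 25 nM final met compounds first, then biotinylated RON2 peptide at 25 nM; detection used donor plus acceptor beads, 10 µg/mL apiece, read by AlphaScreen after 30 min at room temperature.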
# Pf growth 96h: inhibits malaria parasite growth, 96 h; P. falciparum luciferase reporter growth, 96 h; Potency, µM (top dose mostly 28.7 µM), without a hit: at the top dose activity change, negative = inhibition, actives largely listed as inhibitors; actives 6.9% (n = 320,000); further: on the % scale 0 is the no-effect control and ±100 the full control effect
#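 Compounds incubated with erythrocytes infected by luciferase-expressing P. falciparum (2% hematocrit, 0.05% parasitemia final) for 96 hours, 37 C in 5% CO2. Growth inhibition scored as decreased luciferase luminescence.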
# * hit, by the source's call; ? = inconclusive; / = not tested or not shown; [ ] = dose if it differs, or a comment. Unless noted, the call rests on the fitted dose curve; in most records, active means well fitted curve in the direction sought with a large enough effect; inconclusive means small, poorly fitted or top-dose-only effect, or another doubt; inactive means no such curve, though single readings can be large; an effect the other way counts as inactive or inconclusive. Potency means the concentration at half of the fitted maximal effect.
SMILES,Sm TGR inh,NS1 function inh,Pf growth 48h,AMA1-RON2 inh,Pf growth 96h
CCCNC(=O)Nc1nnc(C2CC2)s1,19%,-1%,1%,-1%,2%
CCN(CC)C(=O)c1sc2nc(-c3cccs3)cc(-c3cccs3)c2c1N,89µM*,2%,4.1µM*,39%,?
CCCNC(=O)c1ccc2c(c1)C1C3CCC(C3)C1C(c1ccccc1)N2 (stereo not given),2%,10%,9.3µM*,-17%,/
Cc1cccc(CCNC(=O)C2CCN(S(=O)(=O)c3cccc4cccnc34)CC2)c1,-11%,-7%,-4%,4%,37%
CC1=C(C(=O)N2CCCCCC2)CC(CC(=O)NC(c2ccccc2)c2ccccc2)C(=O)N1Cc1ccccc1 (stereo not given),/,/,/,-2%,/
CCOC(=O)c1cc(CC)sc1NC(=O)C(c1ccccc1)c1ccccc1,13%,28%,?,-16%,8.3µM*
COCCCNC(=O)Cn1nc(-c2ccccc2OC)ccc1=O,5%,7%,5%,-4%,21%
O=C(Nc1ccc(C(F)(F)F)cc1Cl)c1ccc(Cn2cc(Br)cn2)o1,45µM*,-84%,6%,2%,?
Cc1ccc(S(=O)(=O)Nc2ccc(-c3nc4cc(NS(=O)(=O)c5ccc(C)cc5)ccc4o3)cc2)cc1,-6%,10%,/,/,4.1µM*
CN(C)c1ccc(N=Nc2ccccc2C(=O)OCC(=O)N2CCCC2)cc1,-19%,6%,?,?,13µM*
CCc1nnc(NC(=O)c2cc(-c3ccco3)nc3ccccc23)s1,16µM*,/,-19%,?,29%
Cc1cc2cc(C)c3nnc(SCC(=O)N4CCCc5ccccc54)n3c2cc1C,-6%,6%,-11%,/,30%
COc1cc(C(=O)N/N=C(\c2ccccc2)c2ccccn2)cc(OC)c1OC,-1%,4%,0.93µM*,108%,9.3µM*
Cc1ccc(NS(=O)(=O)c2c(C)[nH]c(=O)[nH]c2=O)c(C)c1,-12%,1%,8%,-10%,27%
CCc1ccccc1OCC(=O)Nc1ccc(N2CCCC2)cc1C,16µM*,/,5.2µM*,?,2.6µM*
CCc1cccc(NC(=O)CN2c3ccccc3S(=O)(=O)c3ccccc32)c1,-4%,/,/,/,/
CCOc1ccc(N2C(=O)CC(N(Cc3ccco3)C(C)=O)C2=O)cc1 (stereo not given),50µM*,4%,17%,-17%,?
O=C(NC1CCCCCC1)C(=S)N1CCOCC1,5%,2%,7%,-3%,?
O=C(Nc1ccccn1)c1cc(-c2cccc(Cl)c2)nc2ccccc12,10%,12%,3.3µM*,7%,43%
COC(=O)N1C(=O)[C@@](c2ccccc2)(C(C)C)N1C(=O)OC,35µM*,-18%,-9%,-1%,-5%
Cc1cccn2c(=O)c3cc(C(=O)NC(C)c4ccccc4)c(=N)n(CCCn4ccnc4)c3nc12 (stereo not given),10%,16%,0.41µM*,-4%,0.41µM*
COc1ccc(C2C(C(=O)c3ccccc3)N3c4ccccc4C=CC3C2[N+](=O)[O-])cc1 (stereo not given),40µM*,8%,?,3%,9.3µM*
COc1cc(C(=O)NCc2nc(-c3ccc(Cl)cc3)no2)cc(OC)c1OC,-1%,/,/,/,/
COc1ccccc1OCCSc1nc2ccccc2n1CC(N)=O,1%,-2%,38%,-5%,18%
Cn1c(SCC(=O)N2c3ccccc3CCc3ccccc32)nnc1-c1ccc(O)cc1,9%,0%,12µM*,-11%,-15%
CC(C)(C)n1ncc2c(=O)n(Cc3ccccc3Br)cnc21,0%,/,2.9µM*,/,?
CCC(C)Sc1ccc([C@@H]2[C@@H]3C(=O)N(C)C(=O)[C@@H]3[C@]3(C(=O)OC)CCCCN23)cc1OC (stereo not given in full),?,/,?,5%,?
CCc1ccccc1NC(=O)Cn1c(=O)n(-c2ccccc2)c(=O)c2oc3ccccc3c21,2%,/,/,/,/
S=C(NCCc1ccccc1)N/N=C/c1c(Cl)cccc1Cl,1%,5%,5%,19%[2.32 µM],-20%
CCOc1ccc(-c2nnc(Nc3ccc(OC)c(C(=O)N4CCCCC4)c3)c3ccccc23)cc1,9%,-6%,4.1µM*,-6%,1.2µM*
